IL1B secr inh: inhibitors of inflammasome signaling (IL-1 beta secretion); 4.7% of 360,000 active; activity change, % at 57.5 µM; THP-1 LPS/ATP IL-1B secretion, AlphaLISA, 16 h; hits give low values; in the data active means activity change below about -50%; inconclusive means mostly about -30% to -49%
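Secreted IL-1B measured by AlphaLISA bead assay after 16 h compound exposure of THP-1 cells; compounds (final up to 57.5 uM) added 1 h before LPS (250 ng/mL) and ATP (1.25 mM) stimulation; lower signal means less secretion.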
HT1080 IDH1KD tx: HT-1080 IDH1 knockdown cell toxicity (counter line) | HT-1080 IDH1 knockdown viability, ATP luminescence, 48 h | 2% of 360,000 active | Potency, µM (doses to about 46.1 µM), for inactives: at the top dose activity, negative = toxicity, hits mostly cytotoxic;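 further: potency means the concentration at half of the fitted maximal effect; 0% = DMSO wells and -100% = cell-free medium wells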
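Viability of IDH1-knockdown HT-1080 fibrosarcoma cells was assessed by CellTiter-Glo after 48 h at 37 °C with titrated compound; concentration-effect curves were classified by fit quality and response size.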
ELG1 repair inh: inhibitors of ELG1-dependent DNA repair in HEK293T cells; HEK293T ELG1-luciferase reporter, luminescence, 16 h; DNA damage induced by 5-fluorouridine; Potency, µM (titrated, usually from 46.1 µM), without a hit: at the highest dose activity change, negative = inhibition, hits mostly inhibitors; 2.3% of 330,000 active; AID 504467; further: potency means the concentration at half of the fitted maximal effect; nearly all actives have a fitted effect of over 55% in size
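Reporter activity after DNA damage by 5-fluorouridine is monitored. Compound-treated cells incubate 16 hr at 37 °C, then ONE-Glo is added for 30 min before luminescence reading.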
TDP1 cell noCPT: qHTS for Inhibitors of human tyrosyl-DNA phosphodiesterase 1 (TDP1): qHTS in cells in absence of CPT; DT40 Tdp1-/- hTDP1 cells, no CPT, ATP luminescence, 48 h; Potency, µM (top dose mostly 46.2 µM), without a hit: at the highest dose activity change, negative = growth inhibition, most hits filed as inhibitors; 15% of 420,000 active; AID 686978, 2013; further: potency means the concentration at half of the fitted maximal effect; nearly all actives have a fitted effect of over 55% in size
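DT40 Tdp1-/-;hTDP1 cells, no CPT (DMSO vehicle only), 400 cells/well; compounds pin-transferred; ≥48 hr, 37 °C; CellTiter-Glo 30 min RT dark, luminescence read.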
DT40 TDP1 CPT: growth inhibition of DT40 Tdp1-/-;hTDP1 cells with camptothecin (screen for TDP1 inhibitors). chicken DT40 Tdp1-/-;hTDP1 cells + 20 nM CPT, ATP luminescence, 48 h. Potency, µM (titrated, usually from 46.2 µM), inactives show at the top dose activity change, negative = growth inhibition, most hits filed as inhibitors. 12% of 420,000 active; further: potency means the concentration at half of the fitted maximal effect; nearly all actives have a fitted effect of over 55% in size
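Cell growth measured by CellTiter-Glo luminescence after a minimum 48 h, 37 C compound exposure with 20 nM CPT in Tdp1-knockout DT40 cells stably expressing hTDP1, seeded 400/well; qHTS titration format.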
HT1080NT lethal: kills 2HG-producing HT-1080-NT fibrosarcoma cells; HT-1080-NT fibrosarcoma viability, CellTiter-Glo ATP luminescence, 48 h; Potency, µM (titrated, usually from 46.1 µM), inactives show at the highest dose activity, negative = less viability, usual class: cytotoxic; 1.6% of 360,000 active; AID 686970;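 further: NT is the 2HG producing partner of a matched IDH1 knockdown line; potency means the concentration at half of the fitted maximal effect; 0% = DMSO-treated cells and -100% = media-only wells without cells; nearly all actives have a fitted effect of over 55% in size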
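Compounds were tested in concentration-response format on HT-1080-NT cells for 48 hours at 37 degrees C. Cell viability came from CellTiter-Glo luminescence; curves were classified by r2, response magnitude and activity.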
Active calls of the source: *; i = inactive; ? = inconclusive; nt = no result shown. Rows were chosen to be rich in hits. Some 19% of all compounds tested hit in one or more screens of this group. Unless noted, the call rests on the fitted dose curve; in most records, active means well fitted curve in the direction sought with a large enough effect; inconclusive means small, poorly fitted or top-dose-only effect, or another doubt; inactive means no such curve, though single readings can be large; an effect the other way counts as inactive or inconclusive. Unless noted, on the % scale 0 is the no-effect control and ±100 the full control effect.

SMILES	IL1B secr inh	HT1080 IDH1KD tx	ELG1 repair inh	TDP1 cell noCPT	DT40 TDP1 CPT	HT1080NT lethal
CC(C)C[C@H]1CNC(=S)N1C[C@H]1CCCN1C[C@H](CC(C)C)N1C[C@H](Cc2ccc(O)cc2)N(CCc2ccccc2)C1=S	-5.8	?	nt	18.4µM*	?	18.4µM*
Cc1ccc(Cn2ncc(Cl)c(Cl)c2=O)cc1	-102.6*	?	?	3.26µM*	5.17µM*	?
COC(=O)c1[nH]c(=O)c2ccccc2c1OCc1ccccc1	16.2	-2.0%	-2.1%	-16.7%	-15.2%	0.1%
O=C(CCC(=O)N1CCN(c2ccccc2F)CC1)c1ccc(F)cc1	-6.1	2.8%	8.4%	?	0.5%	1.7%
CCCc1nc2ccccc2n2c(-c3cccc(C)c3)c3c(=O)n(C)c(=O)n(C)c3c12	nt	nt	nt	8.2µM*	?	nt
CC(=O)Nc1cc(-c2ccsc2)cn2c(-c3ccc(F)cc3)cnc12	-10.3	?	nt	18.4µM*	16.4µM*	?
CCCN(C(=O)CSc1ncccn1)C1CCS(=O)(=O)C1 (stereo not given)	5.0	9.5%	12.9%	22.8%	0.3%	7.9%
Cc1ccc(NC(=O)CSCC(=O)OC(C)C(=O)Nc2ccccc2C)cc1 (stereo not given)	9.0	2.8%	4.7%	-4.2%	0.7%	4.8%
O=Nc1c(O)[nH]c2ccc(Cl)c(Cl)c12	-94.9*	?	nt	?	?	?
O=S(=O)(c1ccccc1)c1cc(O)ccc1O	0.0	-0.3%	6.4%	7.31µM*	3.26µM*	-0.8%
CCOC(=O)C1(CCOc2ccccc2)CCN(CCCn2cccn2)CC1	-12.3	-5.3%	-3.8%	?	?	-3.3%
C[C@H](NC(=O)c1ccco1)C(=O)OCC(=O)N1CC(=O)Nc2ccccc21	2.5	-9.9%	1.7%	-4.6%	3.5%	14.4%
COc1ccc(-c2noc(CSc3nc(-c4ccccc4)cc(=O)[nH]3)n2)cc1	65.5	3.2%	?	-2.6%	-28.0%	7.4%
O=C(NC1CCCCC1)N1CCN(c2ccc([N+](=O)[O-])cc2)CC1	?	-1.6%	?	?	13µM*	-4.0%
O=C(CCN1C(=O)/C(=C/C=C/c2ccccc2)SC1=S)Nc1ccccn1	-16.3	-20.8%	?	?	16.4µM*	?
O=C(/C=C/c1ccc([N+](=O)[O-])cc1)c1ccccc(=O)c1O	-98.0*	5.8µM*	nt	3.26µM*	2.59µM*	6.51µM*
CC(OC(=O)c1ccccc1CCc1ccccc1)C(N)=O (stereo not given)	-6.3	-0.4%	-7.0%	?	?	-4.2%
N#CC1=C(N)Oc2cc(O)ccc2C1c1ccccc1 (stereo not given)	-3.4	?	-12.5%	?	-22.0%	?
COc1ccc(CCNC(=O)Nc2nc(C(N)C3CCCCC3)cs2)cc1OC (stereo not given)	-52.3*	?	nt	?	?	?
CN1CCN(c2ncnc3ccc(-c4ccccc4Cl)cc23)CC1	nt	nt	nt	20.6µM*	16.4µM*	nt
CCOc1cccc2sc(Nc3nc4ccc(NC(C)=O)cc4s3)nc12	?	?	?	?	18.4µM*	?
Nc1ccc(O)cc1	nt	nt	nt	12.2µM*	7.7µM*	nt
Cc1nc2cnc(N3CCNCC3)nc2n(C2CC2)c1=O	nt	nt	nt	-16.3%	1.1%	nt

Bioassay records from PubChem.
